About 4,000 (25%) of roughly 16,000 compounds were called active. About 26% were inconclusive and are not listed. Not all results are given here. Values without a mark were called inactive. Calls come from the whole dose curve; as a rule, active = well fitted curve in the direction sought with a large enough effect; inconclusive = small, poorly fitted or top-dose-only effect, or effect the other way; inactive = no such curve, though single readings can be large or run the other way.
% is set by controls: 0 for no effect and ±100 for the full control effect.

The target in the assay is Cytochrome P450 2C9 (Homo sapiens) (UniProt P11712). In words: Cytochrome panel assay with activity outcomes. The note with it: recombinant CYP, pro-luciferin dealkylation, luminescence, p450-cyp2c9; series mostly up to 57.1 µM; activity, negative = inhibition: at the top concentration.
Chain of Cytochrome P450 2C9 (Homo sapiens) (P11712 whole entry, looked up): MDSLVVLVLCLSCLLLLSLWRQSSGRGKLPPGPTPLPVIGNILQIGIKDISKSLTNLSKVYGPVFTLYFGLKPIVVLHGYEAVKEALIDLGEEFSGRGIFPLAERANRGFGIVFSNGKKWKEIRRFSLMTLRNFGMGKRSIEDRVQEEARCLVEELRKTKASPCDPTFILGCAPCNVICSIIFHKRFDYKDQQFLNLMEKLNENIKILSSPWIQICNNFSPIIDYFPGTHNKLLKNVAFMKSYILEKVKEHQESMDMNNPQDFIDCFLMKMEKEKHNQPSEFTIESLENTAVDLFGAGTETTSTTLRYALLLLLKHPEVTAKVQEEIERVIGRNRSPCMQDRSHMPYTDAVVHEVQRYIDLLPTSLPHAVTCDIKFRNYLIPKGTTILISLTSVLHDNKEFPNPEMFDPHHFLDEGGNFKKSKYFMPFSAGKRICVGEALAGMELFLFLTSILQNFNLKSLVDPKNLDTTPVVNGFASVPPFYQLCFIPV
`[O-][n+]1c(CN2CCCCC2)nc2cccc3c2c1-c1ccccc1-3`: the activity, negative = inhibition was -15.3% [at 11.4 µM].
As to `CC(=O)Nc1ccc(NC2=Nc3ccccc3N3C2=Nc2c(c(C)nn2-c2ccccc2)C3c2ccccc2)cc1` (stereo unspecified), the AC50 was 1.78 µM (active).
Turning to `COc1ccc(NC(=O)N2CC3(CCN(S(C)(=O)=O)CC3)C2)cc1`, the “activity, negative = inhibition” value was 10.7%.
Take `CCCC(O)(CCC)C(=O)NN1CCCCC1`: the “activity, negative = inhibition” value is 5.53%.
Consider `COc1cccc(Cn2c(=O)c(-c3cc(F)cc(F)c3)nc3cnc(N4CCNCC4)nc32)c1`, for which the AC50 was 7.94 µM (active).
Consider `Cc1nc2cnc(N3CCN(C)CC3)nc2n(Cc2ccc(F)cc2)c1=O`, for which the “activity, negative = inhibition” value is -10.3%.
As for `COc1ccc(NC(=O)N2CCCC3(CCN(S(C)(=O)=O)CC3)C2)cc1`, the “activity, negative = inhibition” value was 14.6%.
On to `Cc1ccc(S(=O)(=O)N[C@H](CN)C(=O)O)cc1`, for which the activity, negative = inhibition is -0.685% [at 11.4 µM].
For the compound `O=c1cnc2cnc(Oc3ccccc3)nc2n1CCc1ccccc1`, the AC50 was 3.16 µM (active).
The same measure, in the same setting: to `Cc1ccc(NC(=O)CCc2ccc(S(=O)(=O)NC3CCCCC3)cc2)cc1` belongs 3.98 µM (active).
Same read-out and setting: under `COc1cc(/C=C2/C(=N)N3C=CSC3=NC2=O)ccc1OCCCOc1ccccc1C` stands 0.708 µM (active).
As for `CN1CC[C@@]2(CCN3CCc4c(oc5ccccc45)[C@@H]3C2)N(C)C1=O`, the “activity, negative = inhibition” value is -13.3%.
Still for that read-out and setting: to `Cc1nc(N=Nc2cc(S(=O)(=O)O)ccc2S(=O)(=O)O)c(COP(=O)(O)O)c(C=O)c1O` belongs 13.1%; to `c1cncc(CNc2ccnc(-c3ccc4c(c3)OCO4)n2)c1`, -9.36% [at 2.29 µM].
`c1ccc(-c2nc(N3CCCCCC3)nc(-n3ccnc3)n2)cc1`: the half-maximal activity concentration (AC50) is 5.01 µM (active).
In the case of `CC(C(=O)NC1CCCC1)N(C(=O)c1ccc(-c2ccccc2)[nH]1)c1ccccc1F` (stereo unspecified), the AC50 was 5.01 µM (active).
As to `COc1ccc(/C=N/NC(=S)NC2CCS(=O)(=O)C2)cc1OC` (stereo unspecified), the “activity, negative = inhibition” value was -28.4%.
On the same count and under the same terms, to `Fc1ccc(-c2ccnc3nc(N4CCOCC4)nn23)cc1` belongs -26.9%; to `CO[C@]1(NC(=O)[C@H](C(=O)O)c2ccc(O)cc2)C(=O)N2C(C(=O)O)=C(CSc3nnnn3C)CO[C@H]21`, 12.5% [at 25.6 µM].
Take `CC(=O)O[C@H]1C2=CO[C@H](C)[C@H]3[C@H]4C5=C([C@H](O)[C@H]6O[C@@H]6C5=O)[C@H](O[C@H]4C)[C@@]23C(=O)[C@H]2O[C@@H]21`: the activity, negative = inhibition is 19.9% [at 11.4 µM].
`CN1CCN(c2nc3c(c(=O)n(C)c(=O)n3C)n2C)CC1`: the activity, negative = inhibition is 0.789% [at 11.4 µM].
For the compound `O=C(Nc1ccccc1)N1CCC2(CC1)CCN(S(=O)(=O)c1ccccc1)CC2`, the “activity, negative = inhibition” value was -8.25%.
Same read-out and setting: to `COc1ccc(NC(=O)N2CC3(CCN(S(=O)(=O)c4ccccc4)CC3)C2)cc1` belongs 8.29%; to `CS(=O)(=O)N1CCC[C@@]2(CCN(C(=O)Nc3ccccc3)C2)C1`, 3.79%.
`CCOC(=O)c1ccc(-c2ccc(CO)o2)cc1`: the concentration at half-maximal activity (AC50) is 15.8 µM (active).
Turning to `Cc1cc(C(C)(C)C)c(OCCCN2CCOCC2)c(C(C)(C)C)c1`, the activity, negative = inhibition was -0.273% [at 11.4 µM].
As for `CSc1ccc(CNc2ccccc2)cc1`, the half-maximal activity concentration (AC50) was 12.6 µM (active).
As to `O=C(OCc1nnc(-c2ccccc2)o1)c1ccc2c(c1)OCCO2`, the AC50 was 7.94 µM (active).
For `Cc1ccc(CS(=O)(=O)CCC(=O)NCCCN2CCCC2)cc1`, the “activity, negative = inhibition” value is -9.15%.
Consider `Cc1noc(C)c1C(=O)OCC(=O)NC(c1ccccc1)c1ccccc1`, for which the AC50 is 11.2 µM (active).
With `CCc1ccc(N2CC(C(=O)N/N=C/c3cccc([N+](=O)[O-])c3)CC2=O)cc1` (stereo unspecified), the AC50 was 3.55 µM (active).
For `Cn1c(=O)n(C)c2cc(S(=O)(=O)O)ccc21`, the “activity, negative = inhibition” value was 16.7%.
With `COC(=O)[C@@]1(Cc2ccc(F)cc2)[C@H]2c3cc(C(=O)N4CCCC4)n(Cc4ccccc4)c3C[C@H]2CN1C(=O)c1ccccc1`, the AC50 was 3.98 µM (active).
As to `CC1(C)CC(=O)c2cnc(N)nc2C1`, the “activity, negative = inhibition” value is -20%.
Take `COc1cc(CNCCc2ccccc2)ccc1OCC(=O)NC(C)(C)C`: the “activity, negative = inhibition” value was -0.348%.
As to `C#CCSc1nnc(-c2sc3ccccc3c2Cl)o1`, the “activity, negative = inhibition” value was -29.7%.
Regarding `COc1cccc(-c2cncnc2N(C)Cc2ccco2)c1`, the activity, negative = inhibition was -5.51% [at 2.29 µM].
The same measure, in the same setting: under `C/C(CCN1CCc2nc(-c3ccccc3)c(-c3ccccc3)cc2C1)=N\OC[C@@H](O)COCc1ccco1` stands -7.86% [at 11.4 µM].
As for `CC(C)CSC[C@@H]1O[C@H](n2cnc3c(N)nccc32)[C@H](O)[C@@H]1O`, the activity, negative = inhibition was 3.85% [at 11.4 µM].
Take `CCc1nc(SCC(=O)c2ccc(Cl)s2)c2oc3ccccc3c2n1`: the AC50 was 1.12 µM (active).
Still for that read-out and setting: under `C=CCNC(=O)/C(=C\C=C\c1ccccc1)NC(=O)c1ccc(OCCCC)cc1` stands 12.6 µM (active).
As to `Cc1ccccc1NC(=O)CN1CCC(n2nnc3ccccc32)CC1`, the AC50 entry was “inactive”.
As to `CN1CCC2(CC1)CCN(C(=O)c1cc(C(F)(F)F)cc(C(F)(F)F)c1)CC2`, the “activity, negative = inhibition” value was 16.4%.
`COc1ccc(CNC(=O)C(c2ccc(C)cc2)N(Cc2cccs2)C(=O)c2ccc3c(c2)OCCO3)cc1` (stereo unspecified): the AC50 was 7.08 µM (active).
For `O=C(CN1CCc2ccccc21)NC(=O)NCc1ccco1`, the concentration at half-maximal activity (AC50) is 15.8 µM (active).
Take `COC(Cn1c(C)c(C(C)=O)c(C(C)=O)c1C)OC`: the AC50 entry was “inactive”.
Regarding `Fc1ccc(Nc2ncnc3ccc(-c4ccoc4)cc23)cc1`, the activity, negative = inhibition was -12.3% [at 2.29 µM].
On the same count and under the same terms, under `C[N+](C)(C)CCO` stands -12.4%.
`COc1ccc(C(=O)N2CCC3(CC2)CCN(c2ccncc2)CC3)cc1`: the “activity, negative = inhibition” value is 1.22%.
The same measure, in the same setting: under `CN(C)Cc1ccccc1-c1cncnc1NCc1cccnc1` stands 11.6% [at 2.29 µM]; under `Cn1cc[nH]c1=S`, 5.66% [at 25.6 µM].
For `Cc1ccc(-c2cc(C(F)F)n3ncc(C(=O)Nc4c(C)nn(Cc5c(Cl)cccc5Cl)c4C)c3n2)cc1`, the AC50 is 1 µM (active).
On to `CC(C)NC(=O)N1CC[C@@]2(CCCN(C(=O)c3csnn3)C2)C1`, for which the “activity, negative = inhibition” value was 19%.
The same measure, in the same setting: under `N#Cc1c(-c2ccccc2)no[n+]1[O-]` stands 4.32%; under `OC[C@@H](O)CNc1ncnc2ccccc12`, 23.8% [at 11.4 µM].
On the same count and under the same terms, to `COc1ccc2nccc(C(=O)O)c2c1` belongs 4.55% [at 25.6 µM].
For `Nc1ccc(CCNc2ncnc3c2ncn3[C@@H]2O[C@@H](CO)[C@H](O)[C@@H]2O)cc1`, the “activity, negative = inhibition” value was -10.3%.
For `CCCC[C@H]1C[C@@H]1[C@@H]1N(P(=O)(c2ccccc2)c2ccccc2)[C@](CO)(c2ccccc2)CC12CC2`, the AC50 was 15.8 µM (active).
As to `CCOC(=O)c1cnc2c(cnn2C)c1NCCCN(C)C`, the “activity, negative = inhibition” value was -2.53%.
Consider `Oc1ccc(CNCc2ccccc2)c2cccnc12`, for which the activity, negative = inhibition was -9.84% [at 11.4 µM].
As to `O=C(c1cccc(F)c1)N1CCC2(CCCN(Cc3ccncc3)C2)CC1`, the AC50 is 0.631 µM (active).
Same read-out and setting: under `CCCC[C@@H]1C[C@H]1C(NC(=O)c1cccs1)c1ccc(-c2ccccc2)cc1` (stereo partly specified) stands 1.58 µM (active).
Take `Cc1ccc2c(c1)N(CC(=O)NC1CCCc3ccccc31)C(=O)CO2` (stereo unspecified): the “activity, negative = inhibition” value was 12.5%.
For `O=C(c1ccco1)N1CCC2(CC1)CN(c1ccc(-c3ccccc3)cc1)C2`, the “activity, negative = inhibition” value was -10.4%.
As for `Cn1ncc2c(Cl)ncnc21`, the “activity, negative = inhibition” value was 0.147% [at 11.4 µM].
Turning to `O=c1c2c(-c3ccc(Cl)cc3)csc2nc2n1CCC2`, the AC50 was 14.1 µM (active).
As to `O=c1cnc2cnc(Oc3ccccc3)nc2n1Cc1ccc(F)cc1`, the AC50 was 15.8 µM (active).
As for `CCCc1cc2c(n1Cc1ccc(OC)cc1)C(C)C1CN(C(=O)c3ccccc3)C(C)(C(=O)OC)C21` (stereo unspecified), the AC50 was 12.6 µM (active).
With `O=C(c1ccco1)N1CCC2(CC1)CCN(c1ccccc1)CC2`, the “activity, negative = inhibition” value was 1.38%.
Consider `Cc1ccc(OCCOCCn2ccnc2)c(Br)c1`, for which the AC50 is 0.501 µM (active).
In the case of `COc1ccc(-c2cc(C(F)(F)F)nc(N3CCCCC3)n2)cc1OC`, the AC50 is 10 µM (active).
Turning to `N#Cc1cccc(NC(=O)N2CCC3(CC2)CCN(C(=O)c2cccc(F)c2)CC3)c1`, the “activity, negative = inhibition” value was -11.7%.
On the same count and under the same terms, to `Cc1cc2c(s1)CCCCC(=O)N2` belongs -12%; to `CN(C)CCCO[C@H]1[C@@H]2OC(C)(C)O[C@@H]2O[C@@H]1[C@H](O)CO`, 20.5% [at 25.6 µM].
Turning to `Cc1ccc(C(=O)NNC(=O)C2CCCN(c3ncccn3)C2)cc1` (stereo unspecified), the “activity, negative = inhibition” value was 25.8%.
For the compound `c1ccc(Nc2nc(-c3ccc4c(c3)OCO4)nc3ccccc23)cc1`, the “activity, negative = inhibition” value is -5.32% [at 2.29 µM].
Same read-out and setting: to `FC(F)(F)c1ccccc1-c1nc(NC2CCNCC2)c2ccccc2n1` belongs 14.5% [at 2.29 µM]; to `O=C(c1ccncc1)N1CCC2(CCN(Cc3nccs3)CC2)CC1`, 2.77%.
Still for that read-out and setting: to `O=C1CC(c2ccc3c(c2)OCO3)CN1` (stereo unspecified) belongs -13%.
As to `O=S(=O)(c1ccccc1)N1CCC2(CCN(C(c3ccccc3)c3ccccc3)CC2)CC1`, the AC50 was 0.501 µM (active).
For `CC1=NN(c2ccccc2)C(=O)C1`, the “activity, negative = inhibition” value is 8.09%.
Still for that read-out and setting: to `COc1ccc2c3c(ccc2c1)N[C@H](C(=O)O)CC3` belongs -0.255% [at 11.4 µM].
Regarding `CC(C)NC(=O)c1ccc2c(=O)n(Cc3ccco3)c(=S)[nH]c2c1`, the “activity, negative = inhibition” value was -9.15%.
The same measure, in the same setting: to `COc1ccccc1CN1CC2(CCN(C(=O)c3cnccn3)CC2)C1` belongs 9.97%.
Same read-out and setting: under `COC(=O)C1CSC(C(=O)OC)N1C(=O)Nc1ccccc1` (stereo unspecified) stands -11.8%; under `Cn1c(=O)c2c3c(sc2n2cnnc12)CCC3`, -24.7%.
On to `CCOc1cc(C2CC(=O)c3c(ccc4ccccc34)N2)ccc1O` (stereo unspecified), for which the concentration at half-maximal activity (AC50) was 3.16 µM (active).
`COc1ccc(C(=O)C(OC(=O)CNC(=O)c2ccco2)c2ccccc2)cc1` (stereo unspecified): the AC50 was 20 µM (active).
In the case of `CN(C)C(=O)c1ccc(-c2nc(N(C)Cc3ccco3)c3ccccc3n2)cc1`, the activity, negative = inhibition is 5.2% [at 2.29 µM].
Same read-out and setting: to `CC(C)=CCC/C(C)=C/CO/N=C1/C[C@@H](O)[C@@H](O)[C@@H]2[C@@H]3C(=O)N(Cc4ccc5c(c4)OCO5)C(=O)[C@H]3CC[C@H]12` belongs -26.4% [at 11.4 µM].
Take `O=C(Nc1ccc(-n2nncc2-c2ccco2)cc1)c1cc2ccccc2oc1=O`: the AC50 was 2.24 µM (active).
With `CNc1cc(CS(=O)c2ccccc2)nc(-c2ccccc2)n1` (stereo unspecified), the “activity, negative = inhibition” value is -22.8%.
For the compound `COc1ccc(-c2nc3cnc(N4CCN(C)CC4)nc3n(C)c2=O)cc1`, the “activity, negative = inhibition” value is -18.2%.
As for `Oc1ccc(Cn2c(-c3ccc(O)cc3)nc3ccccc32)cc1`, the activity, negative = inhibition was 9.3% [at 11.4 µM].
Same read-out and setting: to `Cc1sc(NC(=O)/C=C/c2ccc(C(C)C)cc2)c(C#N)c1C` belongs 24.1%.
As for `COc1ccc(NC(=O)N2CCC3(CC2)CCN(S(=O)(=O)c2ccccc2)CC3)cc1`, the “activity, negative = inhibition” value was -14.8%.
For `CCOC(=O)c1c(C)oc2c1cc(O)c1ccccc12`, the AC50 is 1.12 µM (active).
For `O=C(O)c1cccc(N2CCCC2=O)c1`, the AC50 was 12.6 µM (active).
With `CCNC(=O)c1ccc(-n2nc(C)cc2-c2ccccc2)cc1`, the AC50 is 7.94 µM (active).
On to `COc1ccc(NC(=O)N2CC3(CCN(C(=O)c4c(C)noc4C)CC3)C2)cc1`, for which the “activity, negative = inhibition” value was 5.26%.
The same measure, in the same setting: under `CO[C@@H]1COC(=O)CC=C[C@@H](C)[C@@H]2C=C[C@H](O)[C@@H](COC(=O)[C@H](C)NC(=O)CC=C[C@H]1C)O2` stands -4.45% [at 11.4 µM].

One may read the AC50 as the concentration at which the activity in the assay is half-maximal.

The values are drawn from PubChem BioAssay AID1851 (National Center for Advancing Translational Sciences (NCATS), 2009).
